# In PubChem BioAssay (EPA / NIEHS):
# Where “and” joins values, the source holds several entries; their conditions need not be identical. Equal entries are not always repeated. Results filed as inconclusive are left out. Where a structure was tested more than once in an assay, its records may differ in their call. Calls of active or inactive are those of the source. The calls were made as follows, unless noted: active = hit-call score of the fitted dose curve at least 0.9, where 1 is the maximum; inactive = score below 0.9.
# Tests used:
# [1] = IUF_NPC2c_oligodendrocyte_migration_120hr: Leibniz Research Institute for Environmental Medicine (IUF) 120-hour Neural Progenitor Cell Migration Assay for Oligodendrocyte Migration (NPC2c) (AID 2284297);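 also: O4-positive oligodendrocyte migration distance divided by radial glia migration distance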
# Outline: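 Human fetal neural progenitor spheres (0.3 mm) are plated on poly-D-lysine/laminin in N2 differentiation medium and exposed for 120 h, with half-medium renewal at day 3. Oligodendrocyte (O4+) migration distance comes from ICC imaging, normalised to radial glia migration.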
# [2] = IUF_NPC2a_radial_glia_migration_120hr: Leibniz Research Institute for Environmental Medicine (IUF) 120-hour Neural Progenitor Cell Migration Assay for Radial Glia Migration (NPC2a) (AID 2284298)
# Outline: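 Human fetal-cortex neural progenitor spheres (0.3 mm) plated on poly-D-lysine/laminin in N2 differentiation medium, exposed 120 h at 37C with half-medium renewal at day 3. Radial glia migration distance (um) measured from Hoechst-stained nuclei images; DMSO baseline.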
# [3] = IUF_NPC2a_radial_glia_migration_72hr: Leibniz Research Institute for Environmental Medicine (IUF) 72-hour Neural Progenitor Cell Migration Assay for Radial Glia Migration (NPC2a) (AID 2284299)
# Outline: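 Primary hNPC spheres, fetal brain GW 16-19, on PDL/laminin; DMEM/F12 3:1 + 1% N2. Compound dosed day 0, 7 conc. + SC, half-medium refresh day 3. 72 h brightfield, migration distance core-to-front (um), 4 directions averaged.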
# [4] = IUF_NPC2b_neuronal_migration_120hr: Leibniz Research Institute for Environmental Medicine (IUF) 120-hour Neural Progenitor Cell Migration Assay for Neuron Migration (NPC2b) (AID 2284300)
# Outline: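 0.3 mm hNPC spheres on poly-D-lysine/laminin in N2 differentiation medium exposed 120 h, half-medium refresh day 3; 7 concentrations, DMSO max 0.1%. Neuron (TUBB3) distance from sphere core by ICC imaging, normalised to radial glia migration.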
# [5] = IUF_NPC3_neuronal_differentiation_120hr: Leibniz Research Institute for Environmental Medicine (IUF) 120-hour Neuronal Differentiation Assay (NPC3) (AID 2284301)
# Outline: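 Primary human fetal neural progenitor spheres (GW 16-19, 0.3 mm) plated on poly-D-lysine/laminin in N2 medium, exposed from day 0 for 120 h with half-medium refresh at day 3. TUBB3+ cells as percent of Hoechst nuclei in migration area; DMSO baseline.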
# [6] = IUF_NPC4_neurite_length_120hr: Leibniz Research Institute for Environmental Medicine (IUF) 120-hour Neuronal Morphology Assay for Neurite Length (NPC4) (AID 2284302)
# Outline: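 Human fetal cortex (GW 16-19) neural progenitor spheres, 0.3 mm, were plated on poly-D-lysine/laminin in N2 differentiation medium and exposed from day 0 for 120 h, half-feeding at day 3. Mean TUBB3+ neurite length (µm) came from skeletonized images, relative to DMSO.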
# [7] = IUF_NPC5_oligodendrocyte_differentiation_120hr: Leibniz Research Institute for Environmental Medicine (IUF) 120-hour Oligodendrocyte Differentiation Assay (NPC5) (AID 2284304; active = hit-call score of the fitted dose curve at least 0.9, where 1 is the maximum;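 also: primary human fetal neural progenitor spheres plated to migrate and differentiate; share of O4-positive cells among Hoechst nuclei found by CNN image analysis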)
# Outline: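 Human fetal neural progenitor spheres (0.3 mm) plated on poly-D-lysine/laminin in N2 differentiation medium and exposed for 120 h at 7 concentrations, with half-medium renewal at day 3. O4-positive cells identified by CNN, expressed as percent of Hoechst nuclei.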
# [8] = IUF_NPC4_neurite_area_120hr: Leibniz Research Institute for Environmental Medicine (IUF) 120-hour Neuronal Morphology Assay for Neurite Area (NPC4) (AID 2284305; active = hit-call score of the fitted dose curve at least 0.9, where 1 is the maximum)
# Outline: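 Human fetal cortex-derived neural progenitor spheres (0.3 mm, GW 16-19) plated on poly-D-lysine/laminin in N2 differentiation medium and exposed from day 0 for 120 h across 7 concentrations plus solvent control. Neurite area is mean pixel area per TUBB3-positive neuron via skeletonization, analysed relative to DMSO.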
# [9] = IUF_NPC2-5_cytotoxicity_72hr: Cytotoxicity Assessment at 72 hours in the Leibniz Research Institute for Environmental Medicine (IUF) Neural Progenitor Cell Migration and Differentiation Assay for Cytotoxicity (NPC2-5) (AID 2284306; active = hit-call score of the fitted dose curve at least 0.9, where 1 is the maximum;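 also: LDH release into supernatant measured by resorufin fluorescence marking membrane damage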)
# Outline: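 Human fetal (GW 16-19) neural progenitor spheres, 0.3 mm, plated on poly-D-lysine/laminin in N2 differentiation medium and exposed from day 0 to 7 concentrations plus solvent control (DMSO ≤0.1%). LDH-dependent resazurin-to-resorufin fluorescence in supernatant at 72 h.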
# [10] = IUF_NPC2-5_cytotoxicity_120hr: Cytotoxicity Assessment at 120 hours in the Leibniz Research Institute for Environmental Medicine (IUF) Neural Progenitor Cell Migration and Differentiation Assay (NPC2-5) (AID 2284307; active = hit-call score of the fitted dose curve at least 0.9, where 1 is the maximum)
# Outline: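 Human fetal (GW 16-19) neural progenitor spheres (0.3 mm) plated on poly-D-lysine/laminin in N2 differentiation medium, exposed 120 h with half-medium renewal at day 3; 7 concentrations plus solvent control, DMSO ≤0.1%. LDH release in supernatant read by resorufin fluorescence.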
# [11] = IUF_NPC2-5_cell_number_120hr: Cell Number Assessment at 120 hours in the Leibniz Research Institute for Environmental Medicine (IUF) Neural Progenitor Cell Migration and Differentiation Assay (NPC2-5) (AID 2284308);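 also: count of Hoechst-stained nuclei in migration zone around plated human neural progenitor spheres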
# Outline: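 Human fetal neural progenitor spheres (0.3 mm) plated on poly-D-lysine/laminin in N2 differentiation medium, exposed five days across 7 concentrations with half-medium refresh at day 3. Hoechst-positive nuclei counted in migration area at 120 h, relative to DMSO.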
# [12] = VALA_TUBHUV_Agonist_CellCount: Viability Assessment in the VALA Sciences human Umbilical Vein Endothelial Tubule Formation (TUBHUV) Agonism Assay (AID 2284309; active = hit-call score of the fitted dose curve at least 0.9, where 1 is the maximum)
# Outline: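 HUVEC co-cultured 1:3 with HDF for 3 days in 10 ng/ml VEGF, then compounds added in VEGF medium for a further 3 days (72 h). Nuclear-stain/CD31 imaging cell count. Positive-direction fit versus 0.1% DMSO vehicle.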
# [13] = read-out: E-selectin (Homo sapiens) (UniProt P16581); test: BSK_IMphg_ESelectin: BioMAP Diversity Plus: IMphg Assay for Eselectin Biomarker Activity (AID 2284291); conditions: primary human endothelial cells with macrophages
# Outline: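 Human venular endothelial cell–macrophage co-culture, E-selectin measured by ELISA 24 h after chemical dosing. Signal fitted in the positive direction against DMSO as negative control and baseline.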
# [14] = BSK_IMphg_SRB: Viability Assessment in the BioMAP Diversity Plus: IMphg Assay (AID 2284292); conditions: primary human endothelial cells with macrophages;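 also: measured one day after compound addition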
# Outline: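 Human venular endothelial cells with macrophages, 24 h after chemical dosing; total protein by 0.1% SRB staining after 10% TCA fixation, read at 560 nm. Positive-direction fitting versus DMSO baseline.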
# [15] = read-out: Macrophage colony-stimulating factor (MCSF), CSF1 (gene 1435); test: BSK_IMphg_MCSF: BioMAP Diversity Plus: IMphg Assay for Macrophage colony-stimulating factor (MCSF) Biomarker Activity (AID 2284293); conditions: primary human endothelial cells with macrophages
# Outline: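 Co-culture of human venular endothelial cells and macrophages, 24 hours of chemical exposure. M-CSF quantified by ELISA, with parallel SRB total-protein staining for cytotoxicity; activity fitted relative to DMSO.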
# [16] = read-out: Interleukin-10 (IL10), IL10 (gene 3586); test: BSK_IMphg_IL10: BioMAP Diversity Plus: IMphg Assay for Interleukin-10 (IL10) Biomarker Activity (AID 2284294); conditions: primary human endothelial cells with macrophages
# Outline: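 Human venular endothelial cells cocultured with macrophages, dosed 24 h; IL-10 measured by ELISA, activity relative to DMSO. Cytotoxicity assessed in parallel cultures by sulforhodamine B total-protein staining.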
# [17] = BSK_IMphg_SRB.Mphg: Macrophage Viability Assessment in the BioMAP Diversity Plus: IMphg Assay (AID 2284295); conditions: primary human endothelial cells with macrophages
# Outline: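 Venular endothelial cells co-cultured with macrophages, read 24 h after dosing. Total protein measured by 0.1% SRB staining after 10% TCA fixation, absorbance at 560 nm. Fitted in positive direction against DMSO baseline.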
# [18] = read-out: Thrombomodulin, THBD (gene 7056); test: BSK_LPS_Thrombomodulin: BioMAP Diversity Plus: LPS Assay for Thrombomodulin Biomarker Activity (AID 2284296); conditions: primary human HUVEC with PBMC
# Outline: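 Human umbilical vein endothelial cells co-cultured with PBMC and stimulated with LPS; cell-surface thrombomodulin measured by ELISA 24 hours after compound. Gain or loss versus DMSO; cytotoxicity checked by SRB staining in parallel cultures.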
# CD69, CD69 (gene 969) = test: BSK_LPS_CD69: BioMAP Diversity Plus: LPS Assay for CD69 Biomarker Activity (AID 2284303); conditions: primary human HUVEC with PBMC
# Outline: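 Human umbilical vein endothelial cells co-cultured with PBMC under LPS stimulation, chemical exposure 24 h; cell-surface CD69 measured by ELISA and fitted in the positive direction versus DMSO.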
# [19] = VALA_TUBHUV_Antagonist_CellCount: Viability Assessment in the VALA Sciences human Umbilical Vein Endothelial Tubule Formation (TUBHUV) Antagonism Assay (AID 2284310; active = hit-call score of the fitted dose curve at least 0.9, where 1 is the maximum)
# Outline: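 HUVEC co-cultured with HDF (1:3) 3 days in 10 ng/ml VEGF, then 3 days with compounds in VEGF medium. Fixed, nuclear stain and CD31 immunofluorescence, imaged; cell counts fitted versus 0.1% DMSO, loss of signal read as lower viability.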
# E-selectin (Homo sapiens), sequence (P16581 whole entry, looked up): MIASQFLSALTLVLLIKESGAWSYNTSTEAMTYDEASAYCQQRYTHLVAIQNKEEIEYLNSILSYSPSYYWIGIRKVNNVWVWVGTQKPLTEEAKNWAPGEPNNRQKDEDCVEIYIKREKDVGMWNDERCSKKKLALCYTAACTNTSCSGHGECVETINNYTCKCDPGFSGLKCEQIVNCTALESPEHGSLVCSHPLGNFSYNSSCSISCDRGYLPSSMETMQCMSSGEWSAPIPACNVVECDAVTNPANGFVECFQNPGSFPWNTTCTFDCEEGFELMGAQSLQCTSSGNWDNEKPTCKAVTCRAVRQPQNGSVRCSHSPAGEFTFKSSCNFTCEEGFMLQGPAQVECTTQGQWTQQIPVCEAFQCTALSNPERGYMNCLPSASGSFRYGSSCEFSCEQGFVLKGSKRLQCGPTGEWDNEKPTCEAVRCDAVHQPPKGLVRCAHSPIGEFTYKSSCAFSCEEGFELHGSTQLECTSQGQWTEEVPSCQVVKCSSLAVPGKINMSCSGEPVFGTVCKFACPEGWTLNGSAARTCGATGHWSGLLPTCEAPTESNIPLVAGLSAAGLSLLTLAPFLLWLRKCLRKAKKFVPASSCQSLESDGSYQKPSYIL
smiles,measurement,setting,value
CC#C[C@]1(O)CC[C@H]2[C@@H]3CCC4=CC(=O)CCC4=C3[C@@H](c3ccc(N(C)C)cc3)C[C@@]21C,outcome,[1],inactive
same,outcome,[2],inactive
same,outcome,[3],inactive
same,outcome,[4],inactive
same,outcome,[5],inactive
same,outcome,[6],inactive
same,outcome,[7],inactive
same,outcome,[8],inactive
same,outcome,[9],inactive
same,outcome,[10],inactive
same,outcome,[11],inactive
O=C(O)Cc1cc(I)c(Oc2cc(I)c(O)c(I)c2)c(I)c1,outcome,[12],inactive
FC(F)(I)C(F)(F)C(F)(F)C(F)(F)C(F)(F)C(F)(F)I,AC50,[13],46.1 µM (active) [middle of 5 runs]
same,AC50,[14],43.5 µM (active) [middle of 5 runs]
same,AC50,[15],44.4 µM (active) [middle of 5 runs]
same,AC50,[16],33.9 µM (active) [middle of 5 runs]
same,AC50,[17],12.6 µM (active) [middle of 5 runs]
same,AC50,[18],14.6 µM (active) and 23.5 µM (active)
same,outcome,[18],inactive
same,AC50,"CD69, CD69 (gene 969)",4.49 µM (active) and 40.5 µM (active) and 53.2 µM (active)
same,outcome,"CD69, CD69 (gene 969)",inactive
NCC(F)(F)C(F)(F)C(F)(F)C(F)(F)C(F)(F)C(F)(F)C(F)(F)F,outcome,[13],inactive
same,outcome,[14],inactive
same,outcome,[15],inactive
same,outcome,[16],inactive
same,AC50,[17],0.22 µM (active)
same,outcome,[17],inactive
same,outcome,[18],inactive
same,outcome,"CD69, CD69 (gene 969)",inactive
C=C(C)C(=O)OCCC(F)(F)C(F)(F)C(F)(F)C(F)(F)C(F)(F)C(F)(F)F,outcome,[13],inactive
same,outcome,[14],inactive
same,outcome,[15],inactive
same,outcome,[16],inactive
same,outcome,[17],inactive
same,outcome,[18],inactive
same,outcome,"CD69, CD69 (gene 969)",inactive
OCCC(F)(F)C(F)(F)C(F)(F)C(F)(F)C(F)(F)C(F)(F)F,AC50,[13],55.2 µM (active)
same,outcome,[13],inactive
same,outcome,[14],inactive
same,outcome,[15],inactive
same,outcome,[16],inactive
same,AC50,[17],39.8 µM (active)
same,outcome,[17],inactive
same,outcome,[18],inactive
same,outcome,"CD69, CD69 (gene 969)",inactive
C[C@@H]1C[C@H]2[C@@H]3CCC4=CC(=O)C=C[C@]4(C)[C@@]3(F)[C@@H](O)C[C@]2(C)[C@@]1(O)C(=O)COP(=O)(O)O,AC50,[13],580 nM (active) and 1.5 µM (active)
same,outcome,[14],inactive
same,outcome,[15],inactive
same,AC50,[16],954 nM (active) and 1.38 µM (active)
same,AC50,[17],4.66 µM (active)
same,outcome,[17],inactive
same,outcome,[18],inactive
same,outcome,"CD69, CD69 (gene 969)",inactive
CCCCCCCCCCCCc1ccccc1S(=O)(=O)O,AC50,[12],1.98 µM (active)
same,outcome,[19],inactive
OCCC(F)(F)C(F)(F)C(F)(F)C(F)(F)C(F)(F)C(F)(F)C(F)(F)C(F)(F)F,AC50,[13],47.2 µM (active) and 49.9 µM (active)
same,AC50,[14],50.5 µM (active) and 49.1 µM (active)
same,AC50,[15],30 µM (active)
same,outcome,[15],inactive
same,AC50,[16],39 µM (active) and 32.8 µM (active)
same,AC50,[17],46.7 µM (active) and 47.4 µM (active)
same,AC50,[18],347 nM (active)
same,outcome,[18],inactive
same,AC50,"CD69, CD69 (gene 969)",30 µM (active) and 2.1 µM (active)
CC1=C(/C=C/C(C)=C/C=C/C(C)=C/C(=O)O)C(C)(C)CCC1,outcome,[1],inactive
same,AC50,[2],1.74 µM (active)
same,outcome,[3],inactive
same,outcome,[4],inactive
same,outcome,[5],inactive
same,outcome,[6],inactive
same,outcome,[7],inactive
same,outcome,[8],inactive
same,outcome,[9],inactive
same,outcome,[10],inactive
same,outcome,[11],inactive
CN1CCC[C@H]1c1cccnc1,outcome,[1],inactive
same,outcome,[2],inactive
same,outcome,[3],inactive
same,outcome,[4],inactive
same,outcome,[5],inactive
same,outcome,[6],inactive
same,outcome,[7],inactive
same,outcome,[8],inactive
same,outcome,[9],inactive
same,outcome,[10],inactive
same,outcome,[11],inactive
